Targets with a hit are over-represented here; the source holds about 8,800 in all. About 0.5% of all pairs of compound and target were hits.
How the values were obtained:
Experiment in all cases: log2 fold change, soluble protein after heating vs DMSO (PISA); higher = thermal stabilisation; K562 lysate, 10 uM; active = over 0.2 and 3.5 SD of the protein, either way, in both replicates (recomputed)
lapatinib = compound: CS(=O)(=O)CCNCc1ccc(-c2ccc3ncnc(Nc4ccc(OCc5cccc(F)c5)c(Cl)c4)c3c2)o1 [lapatinib]
Method in brief: (§1)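 Log-two fold change in thermal stability relative to solvent controls is reported from duplicates. For each sample, crude K562 extract from dounce-homogenised pellets in PBS pH 7.4 with 1 mM MgCl2, at 1 mg/mL protein, was treated with 10 μM compound for 30 min. Aliquots heated for 3 min across 48°C-58°C were pooled, brought to 0.5% NP-40 at 4°C and cleared at 21,000xg for 90 min. The supernatant was quantified by TMTpro 16plex LC-MS/MS with channel sums equalised.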

pictilisib = compound: CS(=O)(=O)N1CCN(Cc2cc3nc(-c4cccc5[nH]ncc45)nc(N4CCOCC4)c3s2)CC1 [pictilisib]
Method in brief: as §1

crizotinib = compound: C[C@@H](Oc1cc(-c2cnn(C3CCNCC3)c2)cnc1N)c1c(Cl)ccc(F)c1Cl [crizotinib]
Method in brief: as §1

[1] = compound: C[C@H](C1=CC=C(C=C1)C(=O)NC2=C3C=CNC3=NC=C2)N
Method in brief: as §1

duvelisib = compound: C[C@H](Nc1ncnc2nc[nH]c12)c1cc2cccc(Cl)c2c(=O)n1-c1ccccc1 [duvelisib]
Method in brief: as §1

gandotinib = compound: Cc1cc(Nc2cc(CN3CCOCC3)c3nc(C)c(Cc4ccc(Cl)cc4F)n3n2)n[nH]1 [gandotinib]
Method in brief: as §1

tozasertib = compound: Cc1cc(Nc2cc(N3CCN(C)CC3)nc(Sc3ccc(NC(=O)C4CC4)cc3)n2)n[nH]1 [tozasertib]
Method in brief: as §1

doramapimod = compound: Cc1ccc(-n2nc(C(C)(C)C)cc2NC(=O)Nc2ccc(OCCN3CCOCC3)c3ccccc23)cc1 [doramapimod]
Method in brief: as §1

bafetinib = compound: Cc1ccc(NC(=O)c2ccc(CN3CC[C@H](N(C)C)C3)c(C(F)(F)F)c2)cc1Nc1nccc(-c2cncnc2)n1 [bafetinib]
Method in brief: as §1

[2] = compound: Cc1cccc(CC(=O)N2CCc3c2ccc(-c2cn(C)c4ncnc(N)c24)c3F)n1
Method in brief: as §1

nilotinib = compound: Cc1cn(-c2cc(NC(=O)c3ccc(C)c(Nc4nccc(-c5cccnc5)n4)c3)cc(C(F)(F)F)c2)cn1 [nilotinib]
Method in brief: as §1

[3] = compound: Cc1nc(Nc2n[nH]c3c2CN(C(=O)N[C@H](CN(C)C)c2ccccc2)C3(C)C)c2sccc2n1
Method in brief: as §1

dasatinib = compound: Cc1nc(Nc2ncc(C(=O)Nc3c(C)cccc3Cl)s2)cc(N2CCN(CCO)CC2)n1 [dasatinib]
Method in brief: as §1

[4] = compound: Cc1ncc(-c2ccnc(Nc3ccc(S(C)(=O)=O)cc3)n2)n1C(C)C
Method in brief: as §1

[5] = compound: Cn1cc(-c2ccc3c(c2)CCN3C(=O)Cc2cccc(C(F)(F)F)c2)c2c(N)ncnc21
Method in brief: as §1

quisinostat = compound: Cn1cc(CNCC2CCN(c3ncc(C(=O)NO)cn3)CC2)c2ccccc21 [quisinostat]
Method in brief: as §1

tipifarnib = compound: Cn1cncc1[C@@](N)(c1ccc(Cl)cc1)c1ccc2c(c1)c(-c1cccc(Cl)c1)cc(=O)n2C [tipifarnib]
Method in brief: as §1

[6] = compound: NC(=O)Nc1cc(-c2cccc(F)c2)sc1C(=O)N[C@H]1CCCNC1
Method in brief: as §1

[7] = compound: NC(=O)c1cnc(N[C@@H]2CCCC[C@@H]2N)nc1Nc1cccc(-n2nccn2)c1
Method in brief: as §1

[8] = compound: NC1(c2ccc(-c3nc4ccn5c(=O)[nH]nc5c4cc3-c3ccccc3)cc2)CCC1
Method in brief: as §1

Measured: log2 fold change

TRIM33 isoform 2 (UniProt Q9UPN9)
inactive: lapatinib -0.034 | pictilisib 0.008 | crizotinib -0.015 | [1] -0.07 | duvelisib -0.002 | gandotinib -0.023 | tozasertib 0.011 | doramapimod 0.021 | bafetinib -0.038 | [2] 0.056 | nilotinib 0.004 | [3] -0.012 | dasatinib -0.044 | [4] -0.015 | [5] 0.021 | quisinostat -0.035 | tipifarnib 0.021 | [6] -0.01 | [7] 0.01 | [8] -0.025

TRMT12 (UniProt Q53H54)
Chain of UniProt Q53H54 (Q53H54 whole entry, looked up): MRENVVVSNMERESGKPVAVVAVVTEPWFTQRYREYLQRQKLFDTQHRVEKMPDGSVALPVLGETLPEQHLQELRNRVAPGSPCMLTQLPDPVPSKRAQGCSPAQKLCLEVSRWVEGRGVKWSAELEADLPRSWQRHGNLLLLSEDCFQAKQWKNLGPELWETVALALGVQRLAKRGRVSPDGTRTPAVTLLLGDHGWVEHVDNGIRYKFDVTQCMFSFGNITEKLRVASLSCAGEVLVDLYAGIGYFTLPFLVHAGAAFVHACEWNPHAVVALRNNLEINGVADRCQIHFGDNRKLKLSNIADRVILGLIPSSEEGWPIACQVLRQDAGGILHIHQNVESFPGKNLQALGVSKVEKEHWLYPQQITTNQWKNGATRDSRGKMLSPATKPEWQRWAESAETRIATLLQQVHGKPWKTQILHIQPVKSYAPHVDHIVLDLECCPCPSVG
inactive: lapatinib 0.064 | pictilisib -0.02 | crizotinib -0.03 | [1] -0.289 | duvelisib 0.055 | gandotinib -0.054 | tozasertib -0.021 | doramapimod 0.059 | bafetinib -0.021 | [2] 0.14 | nilotinib -0.02 | [3] -0.005 | dasatinib -0.032 | [4] 0.062 | [5] -0.017 | quisinostat -0.074 | tipifarnib -0.007 | [6] 0.117 | [7] -0.009 | [8] 0.004

UBAP2L isoform 5 (UniProt Q14157)
Chain of UniProt Q14157 (Q14157 whole entry, looked up): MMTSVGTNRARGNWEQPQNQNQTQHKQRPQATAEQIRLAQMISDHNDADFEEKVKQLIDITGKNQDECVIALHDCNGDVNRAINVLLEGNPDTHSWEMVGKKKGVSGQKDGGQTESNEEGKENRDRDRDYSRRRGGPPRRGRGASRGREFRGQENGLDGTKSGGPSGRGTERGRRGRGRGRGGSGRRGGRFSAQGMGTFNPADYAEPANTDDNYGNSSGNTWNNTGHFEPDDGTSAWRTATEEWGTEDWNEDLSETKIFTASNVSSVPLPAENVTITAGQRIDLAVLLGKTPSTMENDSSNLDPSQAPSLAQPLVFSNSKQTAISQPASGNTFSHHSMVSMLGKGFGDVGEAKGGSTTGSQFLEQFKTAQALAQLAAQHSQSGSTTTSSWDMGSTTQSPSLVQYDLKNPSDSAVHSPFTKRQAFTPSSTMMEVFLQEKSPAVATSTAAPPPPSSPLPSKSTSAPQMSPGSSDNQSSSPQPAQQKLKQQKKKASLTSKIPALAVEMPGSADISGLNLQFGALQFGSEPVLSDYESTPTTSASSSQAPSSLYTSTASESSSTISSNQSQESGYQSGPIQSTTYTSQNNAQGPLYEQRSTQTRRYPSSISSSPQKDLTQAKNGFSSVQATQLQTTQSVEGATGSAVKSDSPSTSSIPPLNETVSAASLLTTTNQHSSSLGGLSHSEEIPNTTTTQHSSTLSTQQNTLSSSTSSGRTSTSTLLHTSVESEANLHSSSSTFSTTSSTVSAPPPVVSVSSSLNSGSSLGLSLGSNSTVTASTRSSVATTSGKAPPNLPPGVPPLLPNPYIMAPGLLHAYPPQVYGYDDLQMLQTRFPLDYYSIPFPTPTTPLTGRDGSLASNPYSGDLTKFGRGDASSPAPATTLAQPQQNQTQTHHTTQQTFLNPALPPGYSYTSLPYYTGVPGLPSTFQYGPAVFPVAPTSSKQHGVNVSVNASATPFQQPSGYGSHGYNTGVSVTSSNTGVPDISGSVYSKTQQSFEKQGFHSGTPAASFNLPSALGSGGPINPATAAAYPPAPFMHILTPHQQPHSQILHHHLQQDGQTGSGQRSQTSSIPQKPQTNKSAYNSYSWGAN
inactive: lapatinib -0.022 | pictilisib -0.116 | crizotinib 0.099 | [1] -0.002 | duvelisib -0.047 | gandotinib 0.034 | tozasertib -0.049 | doramapimod -0.121 | bafetinib -0.015 | [2] -0.026 | nilotinib -0.141 | [3] 0.015 | dasatinib -0.035 | [4] 0.055 | [5] -0.058 | quisinostat 0.024 | tipifarnib -0.106 | [6] 0.048 | [7] 0.01 | [8] 0.02

TUBB4A (UniProt P04350)
Chain of UniProt P04350 (P04350 whole entry, looked up): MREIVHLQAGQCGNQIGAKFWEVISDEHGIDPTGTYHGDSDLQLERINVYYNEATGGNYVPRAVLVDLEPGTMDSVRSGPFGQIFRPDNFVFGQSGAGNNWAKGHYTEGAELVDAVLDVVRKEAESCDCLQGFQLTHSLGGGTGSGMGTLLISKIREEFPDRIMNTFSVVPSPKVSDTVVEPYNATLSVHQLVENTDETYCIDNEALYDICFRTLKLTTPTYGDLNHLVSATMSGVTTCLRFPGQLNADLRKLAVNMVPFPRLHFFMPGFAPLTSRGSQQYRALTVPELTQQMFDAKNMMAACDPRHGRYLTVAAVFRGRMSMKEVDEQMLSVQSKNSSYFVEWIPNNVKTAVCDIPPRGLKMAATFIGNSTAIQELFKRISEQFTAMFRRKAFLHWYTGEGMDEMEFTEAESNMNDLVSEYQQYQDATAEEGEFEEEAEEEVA
inactive: lapatinib -0.095 | pictilisib -0.055 | crizotinib -0.001 | [1] -0.081 | duvelisib 0.059 | gandotinib 0.051 | tozasertib -0.138 | doramapimod -0.025 | bafetinib -0.026 | [2] -0.01 | nilotinib 0.027 | [3] -0.026 | dasatinib 0.003 | [4] -0.023 | [5] 0.067 | quisinostat -0.196 | tipifarnib 0.027 | [6] 0.085 | [7] 0.011 | [8] 0.023

TSFM (UniProt P43897)
Chain of UniProt P43897 (P43897 whole entry, looked up): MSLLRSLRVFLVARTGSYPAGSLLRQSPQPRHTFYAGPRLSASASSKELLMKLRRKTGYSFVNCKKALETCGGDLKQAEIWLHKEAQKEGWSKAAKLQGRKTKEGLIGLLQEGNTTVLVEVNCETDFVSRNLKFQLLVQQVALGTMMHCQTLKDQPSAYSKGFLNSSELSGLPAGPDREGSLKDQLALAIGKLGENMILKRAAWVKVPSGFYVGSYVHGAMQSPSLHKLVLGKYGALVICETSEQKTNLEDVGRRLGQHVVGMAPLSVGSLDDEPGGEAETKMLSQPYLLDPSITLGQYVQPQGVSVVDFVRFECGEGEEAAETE
inactive: lapatinib 0.003 | pictilisib -0.007 | crizotinib -0.056 | [1] 0.012 | duvelisib 0.025 | gandotinib -0.122 | tozasertib 0.047 | doramapimod 0.06 | bafetinib -0.026 | [2] -0.034 | nilotinib -0.013 | [3] 0.021 | dasatinib -0.034 | [4] -0.028 | [5] 0.017 | quisinostat -0.016 | tipifarnib 0.002 | [6] 0.002 | [7] 0.037 | [8] -0.026

TRAPPC12 (UniProt Q8WVT3)
inactive: lapatinib 0.02 | pictilisib -0.017 | crizotinib -0.033 | [1] -0.017 | duvelisib 0.012 | gandotinib -0.042 | tozasertib -0.029 | doramapimod -0.036 | bafetinib -0.039 | [2] 0.048 | nilotinib -0.007 | [3] 0.025 | dasatinib 0.024 | [4] -0.05 | [5] 0.038 | quisinostat 0.003 | tipifarnib 0.039 | [6] -0.018 | [7] -0.007 | [8] 0.013

UBE3B (UniProt Q7Z3V4)
Chain of UniProt Q7Z3V4 (Q7Z3V4 whole entry, looked up): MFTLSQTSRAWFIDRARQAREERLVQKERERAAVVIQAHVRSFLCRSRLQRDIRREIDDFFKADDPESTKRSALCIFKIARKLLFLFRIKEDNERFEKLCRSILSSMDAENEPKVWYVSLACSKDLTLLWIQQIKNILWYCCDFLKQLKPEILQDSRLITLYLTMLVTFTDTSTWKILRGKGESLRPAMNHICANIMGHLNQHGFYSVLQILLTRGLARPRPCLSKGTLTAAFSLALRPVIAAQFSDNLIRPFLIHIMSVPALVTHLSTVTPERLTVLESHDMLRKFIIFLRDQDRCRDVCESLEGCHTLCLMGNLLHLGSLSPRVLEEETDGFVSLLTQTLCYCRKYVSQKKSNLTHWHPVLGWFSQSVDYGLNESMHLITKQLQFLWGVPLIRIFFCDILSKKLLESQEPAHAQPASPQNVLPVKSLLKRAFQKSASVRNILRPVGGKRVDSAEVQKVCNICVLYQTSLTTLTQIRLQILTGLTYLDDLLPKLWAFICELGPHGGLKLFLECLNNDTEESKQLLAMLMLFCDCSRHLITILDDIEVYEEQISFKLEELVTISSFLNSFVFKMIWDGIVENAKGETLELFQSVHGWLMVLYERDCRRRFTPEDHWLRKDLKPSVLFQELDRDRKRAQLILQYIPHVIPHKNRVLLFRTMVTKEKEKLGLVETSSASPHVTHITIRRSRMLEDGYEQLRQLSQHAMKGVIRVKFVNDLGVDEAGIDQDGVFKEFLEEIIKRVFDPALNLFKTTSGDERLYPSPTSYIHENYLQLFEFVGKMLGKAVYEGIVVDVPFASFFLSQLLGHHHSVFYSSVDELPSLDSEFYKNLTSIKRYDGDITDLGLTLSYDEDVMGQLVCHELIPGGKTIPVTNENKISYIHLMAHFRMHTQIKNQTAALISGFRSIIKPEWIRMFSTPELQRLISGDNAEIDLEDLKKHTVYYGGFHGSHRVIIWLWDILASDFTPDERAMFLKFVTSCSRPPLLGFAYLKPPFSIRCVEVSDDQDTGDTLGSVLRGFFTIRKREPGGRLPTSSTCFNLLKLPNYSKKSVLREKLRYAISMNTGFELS
inactive: lapatinib -0.019 | pictilisib 0.025 | crizotinib -0.027 | [1] -0.174 | duvelisib 0.136 | gandotinib -0.17 | tozasertib -0.005 | doramapimod 0.083 | bafetinib -0.082 | [2] 0.203 | nilotinib 0.041 | [3] -0.006 | dasatinib 0.055 | [4] -0.011 | [5] 0.053 | quisinostat -0.077 | tipifarnib -0.102 | [6] 0.041 | [7] 0.14 | [8] -0.026

TLE3 isoform 5 (UniProt Q04726)
inactive: lapatinib 0.011 | pictilisib 0.127 | crizotinib 0.001 | [1] -0.409 | duvelisib 0.031 | gandotinib -0.062 | tozasertib -0.089 | doramapimod -0.061 | bafetinib 0.084 | [2] 0.084 | nilotinib 0.142 | [3] -0.174 | dasatinib -0.007 | [4] -0.06 | [5] 0.028 | quisinostat -0.102 | tipifarnib 0.05 | [6] -0.009 | [7] 0.024 | [8] 0.058

TBC1D2B (UniProt Q9UPU7)
inactive: lapatinib 0.076 | pictilisib 0.006 | crizotinib 0.041 | [1] 0.007 | duvelisib 0.027 | gandotinib -0.096 | tozasertib -0.005 | doramapimod 0.007 | bafetinib -0.057 | [2] 0.052 | nilotinib -0.019 | [3] 0.038 | dasatinib -0.008 | [4] -0.07 | [5] 0.055 | quisinostat 0.007 | tipifarnib -0.087 | [6] 0.007 | [7] -0.021 | [8] 0.006

TXNRD2 (UniProt Q9NNW7)
inactive: lapatinib 0 | pictilisib -0.017 | crizotinib 0.003 | [1] -0.046 | duvelisib 0.084 | gandotinib 0.059 | tozasertib -0.042 | doramapimod -0.066 | bafetinib 0.041 | [2] 0.034 | nilotinib 0.063 | [3] 0.008 | dasatinib 0.039 | [4] 0.071 | [5] 0.015 | quisinostat -0.017 | tipifarnib -0.005 | [6] -0.023 | [7] -0.006 | [8] -0.05

TRMT10A (UniProt Q8TBZ6)
Chain of UniProt Q8TBZ6 (Q8TBZ6 whole entry, looked up): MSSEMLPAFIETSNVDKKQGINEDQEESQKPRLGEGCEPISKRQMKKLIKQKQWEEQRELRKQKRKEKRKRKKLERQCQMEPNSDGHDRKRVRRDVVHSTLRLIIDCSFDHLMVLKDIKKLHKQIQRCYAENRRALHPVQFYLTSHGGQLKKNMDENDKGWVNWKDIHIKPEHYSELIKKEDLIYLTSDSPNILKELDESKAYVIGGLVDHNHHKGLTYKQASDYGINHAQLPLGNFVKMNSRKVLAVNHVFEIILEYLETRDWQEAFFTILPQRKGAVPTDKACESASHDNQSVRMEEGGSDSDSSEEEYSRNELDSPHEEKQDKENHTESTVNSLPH
inactive: lapatinib 0.042 | pictilisib 0.083 | crizotinib 0.031 | [1] -0.041 | duvelisib 0.001 | gandotinib 0.02 | tozasertib -0.047 | doramapimod 0.001 | bafetinib 0.012 | [2] 0.059 | nilotinib 0.008 | [3] -0.027 | dasatinib -0.07 | [4] 0.019 | [5] 0.013 | quisinostat -0.028 | tipifarnib 0.005 | [6] 0.01 | [7] 0.028 | [8] -0.01

TBL2 (UniProt Q9Y4P3)
Chain of UniProt Q9Y4P3 (Q9Y4P3 whole entry, looked up): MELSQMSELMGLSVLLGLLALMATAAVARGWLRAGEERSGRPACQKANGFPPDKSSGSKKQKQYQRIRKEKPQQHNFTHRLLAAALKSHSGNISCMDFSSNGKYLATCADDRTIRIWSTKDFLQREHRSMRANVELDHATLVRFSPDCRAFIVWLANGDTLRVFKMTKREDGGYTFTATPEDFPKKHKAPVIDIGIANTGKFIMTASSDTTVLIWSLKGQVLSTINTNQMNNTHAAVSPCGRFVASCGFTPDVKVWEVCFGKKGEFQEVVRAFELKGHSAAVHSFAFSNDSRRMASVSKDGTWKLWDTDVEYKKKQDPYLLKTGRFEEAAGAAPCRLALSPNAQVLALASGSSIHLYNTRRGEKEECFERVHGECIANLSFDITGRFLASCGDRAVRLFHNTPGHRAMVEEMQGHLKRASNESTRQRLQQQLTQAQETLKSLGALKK
inactive: lapatinib -0.025 | pictilisib -0.002 | crizotinib -0.007 | [1] -0.068 | duvelisib 0.014 | gandotinib -0.053 | tozasertib 0.063 | doramapimod 0.032 | bafetinib -0.013 | [2] 0.055 | nilotinib -0.025 | [3] -0.043 | dasatinib -0.008 | [4] -0.004 | [5] 0.014 | quisinostat -0.031 | tipifarnib -0.06 | [6] -0.007 | [7] 0.003 | [8] -0.037

TRADD (UniProt Q15628)
inactive: lapatinib -0.015 | pictilisib -0.011 | crizotinib -0.003 | [1] -0.022 | duvelisib -0.081 | gandotinib -0.03 | tozasertib -0.011 | doramapimod -0.022 | bafetinib -0.034 | [2] 0.035 | nilotinib 0.009 | [3] -0.02 | dasatinib 0.065 | [4] -0.013 | [5] -0.002 | quisinostat -0.018 | tipifarnib 0.053 | [6] 0.044 | [7] 0.01 | [8] 0.041

UBL4A (UniProt P11441)
active: [1] 0.253
inactive: lapatinib -0.003 | pictilisib -0.057 | crizotinib 0.112 | duvelisib 0.007 | gandotinib -0.157 | tozasertib 0.076 | doramapimod -0.029 | bafetinib -0.044 | [2] -0.06 | nilotinib -0.005 | [3] -0.013 | dasatinib 0.052 | [4] -0.037 | [5] 0.036 | quisinostat 0.157 | tipifarnib -0.024 | [6] 0.02 | [7] 0.007 | [8] 0.016

TNFAIP3 (UniProt P21580)
Chain of UniProt P21580 (P21580 whole entry, looked up): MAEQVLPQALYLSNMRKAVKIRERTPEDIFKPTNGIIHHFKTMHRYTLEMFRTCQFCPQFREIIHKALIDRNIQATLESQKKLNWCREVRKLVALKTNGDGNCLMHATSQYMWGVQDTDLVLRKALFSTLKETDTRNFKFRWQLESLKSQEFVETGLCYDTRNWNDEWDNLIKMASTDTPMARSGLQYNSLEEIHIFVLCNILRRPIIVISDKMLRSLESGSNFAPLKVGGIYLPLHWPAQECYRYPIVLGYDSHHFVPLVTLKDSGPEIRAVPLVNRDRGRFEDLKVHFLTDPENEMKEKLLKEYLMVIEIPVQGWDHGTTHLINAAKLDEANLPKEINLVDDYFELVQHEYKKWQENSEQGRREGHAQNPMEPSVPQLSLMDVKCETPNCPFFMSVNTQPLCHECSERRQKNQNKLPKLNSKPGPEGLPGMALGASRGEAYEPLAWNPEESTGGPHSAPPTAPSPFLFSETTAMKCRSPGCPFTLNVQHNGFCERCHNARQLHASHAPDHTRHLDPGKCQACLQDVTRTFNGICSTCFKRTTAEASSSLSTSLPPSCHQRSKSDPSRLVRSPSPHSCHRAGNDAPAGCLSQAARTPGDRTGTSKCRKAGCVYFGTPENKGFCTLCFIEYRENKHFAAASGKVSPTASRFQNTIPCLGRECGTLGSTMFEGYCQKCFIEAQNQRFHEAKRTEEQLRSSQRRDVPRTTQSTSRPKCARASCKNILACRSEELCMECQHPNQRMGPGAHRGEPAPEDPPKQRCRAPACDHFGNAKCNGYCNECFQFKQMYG
inactive: lapatinib -0.032 | pictilisib 0.052 | crizotinib -0.013 | [1] 0.032 | duvelisib 0.038 | gandotinib -0.075 | tozasertib 0.744 | doramapimod 0.084 | bafetinib -0.02 | [2] -0.023 | nilotinib 0.038 | [3] -0.01 | dasatinib -0.002 | [4] -0.04 | [5] 0.033 | quisinostat 0.008 | tipifarnib -0.068 | [6] 0.025 | [7] 0.01 | [8] 0.003

UBAP2 (UniProt Q5T6F2)
inactive: lapatinib -0.04 | pictilisib -0.079 | crizotinib 0.091 | [1] -0.173 | duvelisib -0.003 | gandotinib 0.095 | tozasertib -0.02 | doramapimod -0.097 | bafetinib -0.066 | [2] 0.061 | nilotinib -0.093 | [3] 0.008 | dasatinib -0.042 | [4] 0.021 | [5] -0.023 | quisinostat -0.008 | tipifarnib -0.073 | [6] 0.019 | [7] 0.016 | [8] 0.029
